Screening results from PubChem BioAssay.
This is one part of a sample in which hits are shown more often than they occur.
Shiga toxin inh: Shiga toxin inhibition; AID 2315; inhibition, % at 38.7 µM; actives 9.2% (n = 290,000); Vero cells, Shiga toxin protein synthesis inhibition reporter; in the data active means inhibition mostly above about 28%, no sharp cut-off; inactive means mostly below about 43%; further: 0% is about no effect
NS1 function inh: influenza NS1 inhibition; Potency, µM (top dose mostly 46.1 µM), without a hit: at the highest dose activity, positive = more growth; actives 0.4% (n = 270,000); calls by dose curve; further: potency means the concentration at half of the fitted maximal effect; actives are rising curves; nearly all actives have a fitted effect of over 50% in size
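Growth recovery, yeast-based: influenza A NS1 expressed in S. cerevisiae causes slow growth, and suppressors are detected by OD600. The parent strain without NS1 is used as positive control.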
AmpC no deterg: AmpC beta-lactamase inhibition without detergent; P00811; AmpC nitrocefin hydrolysis, absorbance 480 nm, 0.0001% Triton; Potency, µM (doses to about 57.1 µM), for inactives: top-dose activity change, negative = inhibition, most hits filed as inhibitors; actives 0.52% (n = 330,000);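 further: potency means the concentration at half of the fitted maximal effect; plate controls were no compound for no effect and no enzyme for full effect; nearly all actives have a fitted effect of over 20% in size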
Target sequence (P00811 whole entry, looked up): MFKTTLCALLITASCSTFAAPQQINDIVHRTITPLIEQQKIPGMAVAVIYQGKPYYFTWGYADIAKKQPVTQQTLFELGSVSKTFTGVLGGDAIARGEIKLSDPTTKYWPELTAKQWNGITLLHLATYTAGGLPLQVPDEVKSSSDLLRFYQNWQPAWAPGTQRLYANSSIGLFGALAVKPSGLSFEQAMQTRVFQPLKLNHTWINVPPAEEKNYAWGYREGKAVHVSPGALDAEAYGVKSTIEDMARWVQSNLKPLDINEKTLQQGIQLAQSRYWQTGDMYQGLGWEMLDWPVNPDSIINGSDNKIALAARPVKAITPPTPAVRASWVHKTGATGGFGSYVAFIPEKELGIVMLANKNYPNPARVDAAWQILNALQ
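AmpC (5.3 nM in the dispensed reagent) in 20 mM phosphate pH 7.0 with 0.01% (detergent screen) or 0.0001% Triton X-100 was preincubated with compounds for 15 min at room temperature. Nitrocefin was then added from an 800 uM solution, and hydrolysis was followed at 480 nm.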
Cycloheximide cs: affects cycloheximide protein synthesis inhibition readout, counter-screen; max response, %; actives 12% (n = 300,000); cell reporter, cycloheximide protein synthesis inhibition counterscreen; in the data active means max response mostly above about 13%, no sharp cut-off; inactive means mostly below about 14%; further: read at 38.3 µM for the half of the compounds with a filed dose; 0% is about no effect
AmpC inh detg: AmpC beta-lactamase inhibition with detergent present | P00811 | AmpC hydrolysis of nitrocefin, absorbance 480 nm, 0.01% Triton | Potency, µM (top dose mostly 114 µM), inactives show at the highest dose activity change, negative = inhibition, hits mostly inhibitors | actives 0.041% (n = 370,000);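 further: potency means the concentration at half of the fitted maximal effect; 0% = no-compound wells and -100% = no-enzyme wells; nearly all actives have a fitted effect of over 25% in size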
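AmpC (5.3 nM in the dispensed reagent) in 20 mM phosphate pH 7.0 with 0.01% (detergent screen) or 0.0001% Triton X-100 was preincubated with compounds for 15 min at room temperature. Nitrocefin was then added from an 800 uM solution, and hydrolysis was followed at 480 nm.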
* = called active by the depositor; ? = inconclusive; nt = not tested or not shown; [ ] = dose if it differs, or a comment. Unless noted, the call rests on the fitted dose curve; in most records, active means well fitted curve in the direction sought with a large enough effect; inconclusive means small, poorly fitted or top-dose-only effect, or another doubt; inactive means no such curve, though single readings can be large; an effect the other way counts as inactive or inconclusive.

SMILES	Shiga toxin inh	NS1 function inh	AmpC no deterg	Cycloheximide cs	AmpC inh detg
O=C(CNC(=O)c1ccc(Cl)cc1)OCC(=O)c1ccc2c(c1)OCCO2	37	-5%	-24%	45*	?
O=C(Nc1ncc2c(n1)-c1ccccc1CC2)c1cccs1	64	nt	-24%	28*	?
Cc1ccc(NC(=S)NC(=O)c2cccs2)cc1F	nt	nt	-27%	nt	nt
COc1cccc(NC(=O)c2ccc3nc(C)sc3c2)c1	60*	-40%	-32%	38*	-7%
Cc1ccc(NC(=O)Cn2c(=O)n(CCC(=O)NCc3ccccc3Cl)c(=O)c3ccccc32)cc1	nt	nt	nt	nt	11%
Cc1cccc(NC(=O)Cn2c(=O)n(CCc3ccccc3)c(=O)c3sc4ccccc4c32)c1	nt	nt	nt	nt	8%
Cc1ccc(-c2ccc(CCC(=O)O)n2-c2cccc(O)c2)cc1	121*	-4%	-34%	40*	-5%
COc1ccc(C(=O)NC(=S)Nc2ccc3[nH]c(=O)[nH]c3c2)cc1	-11	8%	-14%	-6	-6%
Cc1ccc2nc(NC(=O)c3cc(-c4ccco4)nc4ccccc34)sc2c1	35	2%	-36%	24*	-14%
CC1(C)COC(/C=C/c2cccc([N+](=O)[O-])c2)=N1	65*	-61%	8%	34*	6%
Cc1cc(NC(=S)NC(=O)C2CC2)ccc1Br	128*	6%	-27%	51*	-3%
O=C(Nc1nc2c(s1)COc1ccccc1-2)c1cccs1	5	-53%	-57%	-4	?
Cc1ccc(Nc2nc(-c3sc(NC(=O)c4cccc(Cl)c4)nc3C)cs2)cc1	1	25%	9%	17	?
O=C(O)c1ccccc1C(=O)N1N=C(c2ccccc2)CC1c1ccccc1O (stereo not drawn)	67*	?	-28%	52*	-11%
Cc1ccc(NC(=O)CN2C(=O)S/C(=C/c3ccc(O)c([N+](=O)[O-])c3)C2=O)cc1C	13	-5%	-49%	-1	50µM*
Cc1cccc(C(=O)Nc2cc3nn(-c4ccc(C(C)C)cc4)nc3cc2C)c1	nt	nt	nt	nt	-2%
COc1ccc2c(c1)CCc1c(C(=O)Nc3cc(OC)c(Cl)cc3OC)noc1-2	nt	nt	nt	nt	-3%
CCOC(=O)CNC(=O)c1ccc2c(c1)OCCO2	59*	3%	-10%	46*	-3%
CCOc1ccc2nc(NC(=O)c3ccco3)sc2c1	38	-29%	-24%	39*	5%
Cc1ccc(NC(=O)CSc2nnc(C3CC3)n2C)cc1S(=O)(=O)N1CCCCC1	nt	nt	10%	nt	2%
O=C(Nc1ccc(Cl)cc1)c1ccc(Br)cc1F	86*	-3%	-26%	44*	-2%
CN(C)CCCNc1ncnc2c1cnn2-c1ccccc1	72*	-5%	-1%	49*	-5%
O=C(/C=C\N1CCOCC1)c1ccc(Br)cc1	34*	-98%	-40%	27*	-12%
COC(=O)/C(=C\C(=O)c1ccccc1)Nc1ccc(OC)cc1	58*	-6%	?	50*	5%
O=C(CSc1nnc(NC(=O)c2ccccc2F)s1)NCc1ccco1	79*	11%	-15%	35*	-9%
SMILES	Shiga toxin inh	NS1 function inh	AmpC no deterg	Cycloheximide cs	AmpC inh detg
C/C(=N\NC(=O)c1ccc2nc[nH]c2c1)c1ccc([N+](=O)[O-])cc1	-5	4%	-7%	6	9%
O=C(Nc1cccc(-c2nc3ccccc3[nH]2)c1)c1ccccn1	19	-60%	-23%	14	-11%
Cc1cccc(NC(=S)NC(=O)C2CC2)c1	35*	9%	74%	45*	-12%
Cc1csc(NC(=O)c2cc(-c3ccco3)nc3ccccc23)n1	7	?	-34%	9	-17%
CC(=O)OC1CC[C@@]2(C)C(=CC[C@H]3[C@@H]4CC[C@H](C(C)=O)[C@@]4(C)CC[C@@H]32)C1 (stereo partly drawn)	-1	nt	nt	-4	nt
CCN(Cc1ccccc1)C(=O)CN(c1ccc(OC)cc1)S(=O)(=O)c1c(C)nn(C)c1C	nt	nt	nt	nt	-4%
Cc1nc(-c2ccc(S(=O)(=O)NCc3ccc(OC(C)C)cc3)cc2)co1	nt	nt	nt	nt	-4%
O=c1c2ccccc2nc(-c2cccc(Cl)c2)n1O	-12	-93%	-10%	-2	2%
Cc1cc(C)cc(-n2ccnc2SCC(=O)Nc2ccc(C)cc2C)c1	nt	nt	nt	nt	9%
CCOC(=O)c1ccc2nc(NC(=O)c3ccco3)sc2c1	35*	-24%	-9%	27*	?
Cc1ccc(NC(=O)COc2ccc3c(c2)OCO3)c(Cl)c1	nt	nt	-21%	nt	-9%
O=C(COC(=O)c1ccncc1)Nc1ccccc1	59	nt	0%	21*	4%
Fc1cc2nc(-c3ccncc3)[nH]c2cc1F	71	-58%	-15%	24*	1%
C(#Cc1ccccc1)CN1CCN(c2ccccn2)CC1	28	-10%	33%	25*	-15%
CC(=O)c1cccc(NC(=O)c2nc(-c3ccccc3)n(-c3ccccc3C)n2)c1	nt	nt	nt	nt	-9%
Cc1ccc(-c2csc(N=C(N)N)n2)cc1	64*	-5%	-25%	28*	7%
CCOc1ccccc1C(=O)NCC(=O)OCC(=O)c1ccc2c(c1)OCCO2	17	-10%	-2%	6	-8%
Cc1ccc(-c2csc(N3CCC(C(N)=O)CC3)n2)cc1	nt	nt	19%	nt	?
O=C(NCc1ccc(F)cc1)c1cc(-c2ccco2)on1	44	-4%	-8%	20*	-7%
CC(C)Cc1cc(C(=O)NCc2cccs2)no1	84*	1%	?	40*	?
COc1ccccc1C(=O)Nc1nnc(SCC(=O)NCC2CCCO2)s1 (stereo not drawn)	115*	1%	90%	40*	-2%
O=C(O)CCc1ccc(-c2cccs2)n1-c1ccc(C(=O)O)cc1	19	16%	-43%	1	?
COc1ccc(CCC(=O)NCc2nc3cccnc3n2Cc2cccc(OC)c2)cc1	nt	nt	nt	nt	-8%
O=C(NC(CO)(CO)CO)c1coc(=O)c(Br)c1	1	10%	4%	10	-15%
O=C(NCc1ccc(Cl)cc1)c1cc(-c2ccco2)on1	-15	-3%	-33%	10	-2%
SMILES	Shiga toxin inh	NS1 function inh	AmpC no deterg	Cycloheximide cs	AmpC inh detg
CNC(=S)Nc1ccc(N2CCCC2)c(S(=O)(=O)Nc2ccc(OC)cc2)c1	nt	nt	-41%	nt	nt
CC(=O)Nc1ccc(NC(=S)NC(=O)C2CCCC2)cc1	-13	9%	2%	14	1%
O=C(COc1ccc2c(c1)OCO2)NCc1cccs1	nt	nt	-8%	nt	nt
Cc1ccc(C(=O)COC(=O)c2ccco2)cc1C	88*	-13%	-29%	49*	-2%
COc1cc(OC)cc(C(=O)Nc2nnc(SCC(=O)NCc3ccco3)s2)c1	97	15%	-20%	34*	6%
COc1ccc(C(=O)Nc2nnc(SCC(=O)NCc3ccco3)s2)c(OC)c1	33*	14%	97%	35*	4%
O=C(COC(=O)c1ccccc1Nc1ccccc1)Nc1ccccc1	3	-5%	7.1µM*	1	?
O=C(Nc1ccc(Cl)cn1)Nc1ccccc1Cl	9	-7%	-58%	6	-2%
CCOc1ccccc1NC(=S)N1CCN(c2cccc(OC)c2)CC1	-8	-4%	-18%	1	-3%
